# Reference: PubChem BioAssay (NCATS)
# A number with no mark means an inactive call. Results filed as inconclusive are left out. A call without a number means that no potency is given here. Calls of active or inactive are those of the source. Unless noted, calls follow the shape of the dose curve; as a rule, active = well fitted curve in the direction sought with a large enough effect; inconclusive = small, poorly fitted or top-dose-only effect, or another doubt; inactive = no such curve, though single readings can be large; an effect the other way counts as inactive or inconclusive.
# Key:
# [1] = Validation qHTS assay for inhibitors of Activation Induced Cytidine Deaminase (AID): UDG Counterscreen signal (AID 1347427); also: potency is read from the fitted curve at half-maximal effect
# In short: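 Counterscreen read of UDG activity (2 U/mL, 4/3x) in the FRET deamination format with AID (1 uM, 4/3x), DJC20/DJC23 substrates (250 nM, 4x), 4 h at room temperature. NaOH stop, fluorescence at 560 ex/665 em.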
# [2] = target: Single-stranded DNA cytosine deaminase (Homo sapiens) (UniProt Q9GZX7); assay: Validation qHTS assay for inhibitors of Activation Induced Cytidine Deaminase (AID): AID signal (AID 1347429)
# In short: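 In this coupled qHTS, AID deaminates a FRET-labelled ssDNA substrate in the presence of UDG over 4 hr at room temperature. Compounds span up to 114 uM final.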
# [3] = Primary qHTS for inhibitors of La Crosse Virus (LACV) - induced cell death in SH-SY5Y cells (AID 1508616); also: potency is read from the fitted curve at half-maximal effect
# In short: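 Readout was luminescence from ATPLite 1step added after a 6-day LACV infection (0.01 MOI) of SH-SY5Y cells that had received pin-transferred compound 24 hr after seeding.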
# [4] = qHTS for inhibitors of adenylyl cyclases using a fission yeast platform: a pilot screen against the NCATS LOPAC library (AID 1347410)
# In short: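 Growth medium went into the plates first, then compounds were pinned (final up to 57 µM), then CHP2027 yeast were added. Plates were incubated overnight (18 h) at 30C in the dark, and GFP was measured by laser scanning cytometry.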
# [5] = qHTS to identify inhibitors of the type 1 interferon - major histocompatibility complex class I in skeletal muscle: primary screen against the NCATS Mechanism Interrogation Plate v5.0 (MIPE) Libary (AID 1347411); also: nearly all actives have a fitted effect of over 65% in size
# In short: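 Cells were genome-edited human myoblasts carrying a HiBit tag on endogenous HLA-B. They were treated with IFN-beta (4.0 ng/ml) and titrated compounds (top 46 uM) for 24 hrs before lytic HiBiT detection.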
# [6] = target: Calcium and integrin-binding protein 1 (Homo sapiens) (UniProt Q99828); assay: Primary qHTS for Identification of Calcium Integrin Binding Protein 1 (CIB1) Competitor (AID 1508620);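 also: GST tagged CIB1 binding a fluorescein labelled alphaIIb integrin peptide tracer; top concentration of the series differs between compounds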
# In short: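 Fluorescence polarization competition: CIB1-GST (1 uM final) preincubated with compound 15 min at room temperature, then FITC-labeled alphaIIb peptide (100 nM final) added for another 15 min. Polarization read at Ex 480/Em 540.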
# [7] = target: Calcium and integrin-binding protein 1 (Homo sapiens) (UniProt Q99828); assay: Validation qHTS for Identification of Calcium Integrin Binding protein 1 (CIB1) Competitor (AID 1508618)
# In short: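 In this qHTS validation, the LOPAC set (up to 114 uM) was tested for blocking CIB1 binding to a fluorescein-tagged alphaIIb peptide, with FP detection at 480/540 nm.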
# [8] = Counterscreen qHTS for small molecule stabilizers of the endoplasmic reticulum resident proteome: GLuc-NoTag assay (AID 1508627);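 also: SH-SY5Y cells given compound then 100 nM thapsigargin to empty ER calcium; series mostly up to about 76 µM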
# In short: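 SH-SY5Y cells stably expressing constitutively secreted GLuc (no SERCaMP tag) were pre-incubated 5 h, treated with compound for 19 h, then 100 nM thapsigargin for 4 h at 37C; medium GLuc read by coelenterazine luminescence.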
# [9] = Primary qHTS for inhibitors of SARS-S pseudo-typed particle cell entry (AID 1479145; calls by dose curve; also: nearly all actives have a fitted effect of over 45% in size); conditions: outcome: dose series up to 57.1 µM unless noted
# [10] = Primary qHTS for Huh7 cytotoxicity: counterscreen for inhibitors of MERS-S pseudotyped particle cell entry (AID 1479147; calls by dose curve); conditions: outcome: dose series up to 57.1 µM unless noted
# [11] = Primary qHTS for inhibitors of MERS-S pseudo-typed particle cell entry (AID 1479149; calls by dose curve; also: nearly all actives have a fitted effect of over 60% in size); conditions: outcome: dose series up to 57.1 µM unless noted
# [12] = Primary qHTS for Vero E6 cytotoxicity: counterscreen for inhibitors of SARS-S pseudo-typed particle cell entry (AID 1479150; calls by dose curve)
# Chain of Calcium and integrin-binding protein 1 (Homo sapiens) (Q99828 whole entry, looked up): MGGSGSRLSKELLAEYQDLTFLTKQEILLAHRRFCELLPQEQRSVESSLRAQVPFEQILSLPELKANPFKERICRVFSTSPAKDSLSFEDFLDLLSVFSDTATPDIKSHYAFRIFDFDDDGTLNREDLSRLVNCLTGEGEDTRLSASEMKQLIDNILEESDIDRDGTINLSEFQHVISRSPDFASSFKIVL
# Chain of Single-stranded DNA cytosine deaminase (Homo sapiens) (Q9GZX7 whole entry, looked up): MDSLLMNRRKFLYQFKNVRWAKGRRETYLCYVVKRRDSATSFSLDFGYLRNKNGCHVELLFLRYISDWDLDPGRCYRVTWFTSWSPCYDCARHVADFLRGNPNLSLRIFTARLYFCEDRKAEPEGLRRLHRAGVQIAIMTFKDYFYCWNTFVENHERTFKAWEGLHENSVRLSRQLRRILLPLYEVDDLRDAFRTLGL
smiles,measurement,setting,value
C=CCN(C1=NCCN1)c1c(Cl)cccc1Cl,Potency,[1],inactive
same,Potency,[2],inactive
same,Potency,[3],inactive
COc1ccc2c(c1)[C@@]13CCCC[C@H]1[C@@H](C2)NCC3,Potency,[1],inactive
same,Potency,[2],inactive
C[C@@H]1[C@@H]2Cc3ccc(O)cc3[C@@]1(C)CCN2CC1CC1,Potency,[1],inactive
same,Potency,[3],inactive
Ic1ccccc1CNC1C2CCN(CC2)C1C(c1ccccc1)c1ccccc1 (stereo unspecified),outcome,[4],inactive
same,Potency,[1],inactive
same,Potency,[2],inactive
C[Se]C[C@H](N)C(=O)O,Potency,[1],inactive
same,Potency,[3],inactive
C=CCN1CC[C@]23c4c5ccc(O)c4O[C@H]2/C(=N/NC(=O)c2ccccc2)CC[C@@]3(O)[C@H]1C5,Potency,[1],inactive
same,Potency,[2],inactive
C[C@]12CC[C@H]3[C@@H](CC[C@@]45O[C@@H]4C(O)=C(C#N)C[C@]35C)[C@@H]1CC[C@@H]2O,outcome,[5],inactive
CCOc1ccccc1-n1c(C(C)N2CCN(C(=O)COc3ccc(Cl)cc3)CC2)nc2ccccc2c1=O (stereo unspecified),outcome,[5],inactive
same,Potency,[6],inactive
O=[N+]([O-])c1ccc2nc(N3CCNCC3)ccc2c1,outcome,[4],inactive
same,Potency,[1],inactive
same,Potency,[2],inactive
same,Potency,[7],inactive
same,outcome,[8],inactive
O=[N+]([O-])c1cc(O)c(O)c([N+](=O)[O-])c1,outcome,[4],inactive
same,Potency,[1],inactive
same,Potency,[2],inactive
same,Potency,[3],inactive
same,Potency,[7],inactive
C/C(O)=C(\C#N)C(=O)Nc1cc(Br)ccc1Br,Potency,[1],inactive
same,Potency,[2],inactive
O=C(O)c1cc[c]([Hg][Cl])cc1,Potency,[1],inactive
same,Potency,[3],inactive
same,outcome,[8],inactive
CCC1C(C)=NN=C(c2ccc(OC)c(OC)c2)c2cc(OC)c(OC)cc21 (stereo unspecified),outcome,[9],inactive
same,outcome,[10],inactive
same,outcome,[11],inactive
same,Potency,[12],inactive
N[C@@H](Cn1ccc(=O)[nH]c1=O)C(=O)O,Potency,[1],inactive
same,Potency,[3],inactive
CCN(CCCl)Cc1ccccc1Br,Potency,[1],inactive
same,Potency,[3],2.82 µM (active)
CN1CCc2cc(O)cc3c2[C@H]1Cc1ccc(O)c(O)c1-3,outcome,[4],inactive
same,Potency,[1],inactive
same,Potency,[2],inactive
same,Potency,[3],3.98 µM (active)
same,Potency,[7],inactive
C[C@]12Cc3cn4c(nc3C=C1CCC1C2CC[C@@]2(C)[C@H]1CC[C@@]2(O)C#N)nc1ccccc14 (stereo partly specified),outcome,[4],inactive
same,Potency,[1],inactive
same,Potency,[2],inactive
same,Potency,[3],inactive
same,Potency,[7],inactive
O=C1CC[C@@]2(O)C3Cc4ccc(O)c5c4C2(CCN3CC2CC2)[C@H]1O5 (stereo partly specified),outcome,[4],inactive
same,Potency,[7],inactive
COc1cc(CC(C)N)c(OC)cc1I (stereo unspecified),Potency,[1],inactive
same,Potency,[2],inactive
same,Potency,[3],inactive
CC1=C2C[C@H]3[C@@H](CC=C4C[C@@H](O)CC[C@@]43C)[C@@H]2CC[C@]12O[C@@H]1C[C@H](C)CN[C@H]1[C@H]2C,outcome,[5],inactive
same,Potency,[6],inactive
CC(C)(C)c1cc(C=C(C#N)C#N)cc(C(C)(C)C)c1O,outcome,[4],inactive
same,Potency,[1],70.8 µM (active)
same,Potency,[2],inactive
same,Potency,[7],inactive
COc1ccc2c(c1)/C(=C/c1cnc[nH]1)C(=O)N2,Potency,[1],inactive
same,Potency,[2],inactive
CC(C)[C@@]1(NC(=O)[C@@H]2C[C@@H]3c4cccc5[nH]cc(c45)C[C@H]3N(C)C2)O[C@@]2(O)[C@@H]3CCCN3C(=O)[C@H](Cc3ccccc3)N2C1=O,Potency,[1],inactive
same,Potency,[2],inactive
same,Potency,[3],inactive
same,outcome,[8],inactive
COc1ccc2c(c1)c(CCN1CCOCC1)c(C)n2C(=O)c1cccc(Cl)c1Cl,Potency,[1],inactive
same,Potency,[2],inactive
same,Potency,[3],inactive
CCCCCCC(C)(C)c1ccc([C@@H]2C[C@H](O)CC[C@H]2CCCO)c(O)c1,Potency,[1],inactive
same,Potency,[3],inactive
NC(Cc1ccc(N(CCCl)CCCl)cc1)C(=O)O (stereo unspecified),Potency,[1],inactive
same,Potency,[2],inactive
same,Potency,[3],0.794 µM (active)
CCCn1c(C)c(C(=O)c2ccc3ccccc3c2)c2ccccc21,Potency,[1],inactive
same,Potency,[3],inactive
C[C@]12CCC(=O)C=C1C=C[C@@H]1[C@@H]2CC[C@@]2(C)[C@H]1CC[C@@]2(O)CCC(=O)O,outcome,[10],inactive
same,outcome,[11],inactive
same,Potency,[12],inactive
CC1CCC(C(C)C)C(OC(=O)c2ccccc2N)C1 (stereo unspecified),outcome,[9],inactive
same,outcome,[10],inactive
same,outcome,[11],inactive
same,Potency,[12],inactive
O=c1[nH]cc(N(CCCl)CCCl)c(=O)[nH]1,outcome,[9],inactive [at 114 µM]
same,outcome,[10],inactive [at 114 µM]
same,outcome,[11],inactive [at 114 µM]
same,Potency,[12],inactive
O=C(C[C@@H]1NCCC[C@H]1O)Cn1cnc2cc(Br)c(Cl)cc2c1=O,outcome,[9],inactive
same,outcome,[10],inactive
same,outcome,[11],inactive
same,Potency,[12],inactive
C/C(=C\c1csc(C)n1)[C@@H]1C[C@@H]2O[C@]2(C)CCC[C@H](C)[C@H](O)[C@@H](C)C(=O)C(C)(C)[C@@H](O)CC(=O)O1,outcome,[9],inactive
same,outcome,[10],inactive
same,outcome,[11],inactive
same,Potency,[12],inactive
Cn1sc(Cl)cc1=O,outcome,[9],inactive
same,outcome,[10],inactive
same,outcome,[11],inactive
same,Potency,[12],inactive
CCN(CC)C(=O)N[C@H]1C[C@@H]2c3cccc4[nH]cc(c34)C[C@H]2N(C)C1,outcome,[10],inactive
same,outcome,[11],inactive
same,Potency,[12],inactive
CC(C)(O)[C@@H]1[C@H]2OC(=O)[C@@H]1[C@]1(O)C[C@H]3O[C@]34C(=O)O[C@H]2[C@]14C,outcome,[9],inactive
same,outcome,[10],inactive
same,outcome,[11],inactive
same,Potency,[12],inactive
CCCCC[C@@H](O)C1C(=O)OC(C)[C@H](O)/C=C/C=C/C=C/C=C/C=C(\C)C(O)C(O)C(O)C[C@H](O)C[C@H](O)C[C@H](O)C[C@H](O)C[C@@H]1O (stereo partly specified),outcome,[9],inactive
same,outcome,[10],inactive
same,outcome,[11],inactive
same,Potency,[12],inactive
